Outcome and AC50 data for 37 molecules are collected here from PubChem BioAssay (EPA / NIEHS).

Several values for one entry are separate records, joined by “and”; a condition that tells them apart may be missing. Equal entries are not always repeated. More than one record can exist for a structure, and the calls need not agree. Activity calls are given as the source filed them. How the source made its calls: active means hit-call score of the fitted dose curve at least 0.9, where 1 is the maximum; inactive means score below 0.9.

Read-out in the test: Vascular cell adhesion molecule 1 (VCAM1), VCAM1 (gene 7412)
In words: BSK_LPS_VCAM1: BioMAP Diversity Plus: LPS Assay for Vascular cell adhesion molecule 1 (VCAM1) Biomarker Activity (AID 2283086). The conditions noted are these: primary human HUVEC with PBMC; actives raise or lower the signal. As to the method:
BSK_LPS is a cell-based, multiplexed-readout assay that uses umbilical vein endothelium and peripheral blood mononuclear cells, a human vascular primary cell co-culture, with measurements taken at 24 hours after chemical dosing in a 96-well plate.BSK_LPS_VCAM1 is an assay component measured in the BSK_LPS assay. It measures VCAM-1 antibody related to regulation of gene expression using ELISA technology.Data from the assay component BSK_LPS_VCAM1 was analyzed into 1 assay endpoint. This assay endpoint, BSK_LPS_VCAM1, was analyzed with bidirectional fitting relative to DMSO as the negative control and baseline of activity. Using a type of binding reporter, gain or loss-of-signal activity can be used to understand changes in the signaling as they relate to the gene VCAM1. Furthermore, this assay endpoint can be referred to as a primary readout, because this assay has produced multiple assay endpoints where this one serves a signaling function. To generalize the intended target to other relatable targets, this assay endpoint is annotated to the cell adhesion molecules intended target family, where the subfamily is Immunoglobulin CAM.
The levels of cell surface (or secreted, indicated by the prefix "s") biomarker endpoints were measured by ELISA. Overt cytotoxicity to cells in confluent adherent cultures (all systems other than the BT system) was assessed by measuring total protein levels using sulforhodamine B (SRB) staining in parallel cultures at the time of biomarker measurements, indicated as SRB endpoints. For proliferation assays for adherent cell types, individual cell types are cultured at sub-confluence and relative cell numbers quantified by SRB staining at time points optimized for each system (48 h: 3C and CASM3C systems; 72 h: BT and HDF3CGF systems; 96 h: SAg system). SRB was performed by staining cells with 0.1% SRB after fixation with 10% TCA and reading wells at 560 nm.Viability and proliferation of PBMC (T cells) was quantified by Alamar Blue reduction for the SAg and BT systems. For PBMC viability (referred to as PBMC Cytotoxicity within the assay endpoint names), cells were plated (75,000/well in a 96-well plate) and then chemical samples added for 1 h before addition of activators, SEB and TSST-1 (20 ng/mL final concentration each). Cells were incubated for 90 h. Then, Alamar Blue (20 uL/well) (Invitrogen, Cat DAL1100) was added for 6 h, and the plates were read with a fluorescence microplate reader at 546/580 nm (excitation/emission). For PBMC proliferation, cells were plated and activated as above but incubated for only 16 h prior to addition of Alamar Blue. Plates were read after 6 h.
For the molecule `CC(=O)OCC=C(C)CCC=C(C)CCC=C(C)C`, the outcome was inactive.

In the case of `CC=CC(=O)C1=C(C)C=CCC1(C)C`, the outcome was inactive.

As for `CCCCCCCCCC(=O)OCC`, the result was inactive.

Turning to `C=C(C)C(=O)OCCC(F)(F)C(F)(F)C(F)(F)C(F)(F)C(F)(F)C(F)(F)C(F)(F)C(F)(F)F`, the concentration at half-maximal activity (AC50) – broadly, the midpoint of the concentration-response curve, whichever way the signal moves – is 1.22 µM (active) and the outcome was inactive.

As to `NC(=O)c1c(Cl)cccc1Cl`, the outcome was inactive.

Consider `c1ccc(OCCOc2ccccc2)cc1`, for which the outcome was inactive.

Consider `CC(C)CCCC(C)(C)O`, for which the result was inactive.

Take `O=S1(=O)CC(Cl)(Cl)C(Cl)(Cl)C1`: the half-maximal activity concentration (AC50) is 0.797 µM (active).

For `Nc1ccc(N)c([N+](=O)[O-])c1`, the half-maximal activity concentration (AC50) is 5.09 µM (active).

With `CC(C)Cc1ccc(C(C)C(=O)O)cc1` (stereo not given), the outcome was inactive.

Take `CCn1cc(C(=O)O)c(=O)c2ccc(C)nc21`: the result was inactive.

As to `O=C(O)C(F)(F)C(F)(F)C(F)(F)C(F)(F)C(F)(F)C(F)(F)C(F)(F)C(F)F`, the result was inactive.

On to `CC(C)(CO)CO`, for which the result was inactive.

On to `O=C(c1ccc(OCCN2CCCCC2)cc1)c1c(-c2ccc(O)cc2)sc2cc(O)ccc12`, for which the AC50 was 28.4 µM (active).

Take `CCC(=O)OCC=Cc1ccccc1`: the outcome was inactive.

Consider `O=C1OC2(c3ccc(O)cc3Oc3cc(O)ccc32)c2ccccc21`, for which the outcome was inactive.

On to `C[C@]12CC[C@@H]3c4ccc(O)cc4CC[C@H]3[C@@H]1CC[C@@H]2O`, for which the AC50 was 16.5 µM (active).

On to `CC(C)(C)c1cccc(O)c1`, for which the result was inactive.

For the molecule `CCCCCCCCCCCCS`, the AC50 was 20 µM (active).

Turning to `CC(=O)c1ccc(C)cc1`, the result was inactive.

In the case of `CCCCCCCC1CCCC1=O` (stereo not given), the outcome was inactive.

Turning to `COc1ccccc1NC(=O)CC(C)=O`, the outcome was inactive.

For the molecule `CCCCOCCOCCO`, the result was inactive.

Take `c1ccc2c(c1)-c1ccc3ccc4cccc5cc-2c1c3c45`: the outcome was inactive.

Consider `CC1=CC(C)C(C=O)C(C)C1` (stereo not given) (tested in a mixture with another compound), for which the result was inactive.

On to `COC(=O)c1ccc(C(=O)OC)cc1`, for which the result was inactive.

With `O=C(O)C(F)(F)OC(F)(F)C(F)(F)OC(F)(F)C(F)(F)C(F)(F)C(F)(F)F`, the outcome was inactive and the AC50 is 24.4 µM (active).

As to `C#C[C@]1(O)CC[C@H]2[C@@H]3CCc4cc(O)ccc4[C@H]3CC[C@@]21C`, the half-maximal activity concentration (AC50) was 6.47 µM (active).

Consider `CCOC(=O)CCCCCCCCC(=O)OCC`, for which the outcome was inactive.

Turning to `C=C(F)C(=O)OC(C(F)(F)F)C(F)(F)F`, the outcome was inactive.

Regarding `OCC(F)(OC(F)(F)C(F)(OC(F)(F)C(F)(F)C(F)(F)F)C(F)(F)F)C(F)(F)F` (stereo not given), the AC50 is 5.05 µM (active) and the outcome was inactive.

As to `C=C1CC/C=C(\C)CC[C@@H]2[C@@H]1CC2(C)C`, the AC50 was 29.4 µM (active).

`CCCCN(CCO)CCO`: the outcome was inactive.

On to `CC1(C)[C@H](C=C(Cl)Cl)[C@H]1C(=O)OCc1cccc(Oc2ccccc2)c1`, for which the outcome was inactive.

Regarding `CC(=O)CCC=C(C)CCC=C(C)C`, the outcome was inactive.

Consider `C=C(C)C(N)=O`, for which the result was inactive.

As for `CC/C(=C(\c1ccccc1)c1ccc(OCCN(C)C)cc1)c1ccccc1`, the half-maximal activity concentration (AC50) was 24.3 µM (active) and 13.6 µM (active).
